Our source for the inhibition values is PubChem BioAssay AID652245 (The Scripps Research Institute Molecular Screening Center, 2013).

Screen size: about 1,600 compounds; about 920 (58%) were called active. The set was probably picked from earlier hits. These entries were drawn from the full list. Unmarked numbers belong to inactive results.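 Rule for the calls: active = inhibition above the primary screen's cutoff, the mean inhibition of all screened compounds plus 3 SD (cut at about 13% in these data); inactive = the rest.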

This experiment deals with Galanin receptor type 3 (Homo sapiens) (UniProt O60755). In words: GalR3 antagonist hit confirmation, cell-based, fluorescence, triplicate (AID 652245).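 Note: 0% = forskolin plus galanin and 100% = forskolin alone with DMSO.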 The following applies: HEK293 GalR3 CNG cAMP biosensor, membrane potential fluorescence; at 3 µM; hits give high values; challenged with forskolin and galanin at EC90; galR3 fused to GalR1 carboxy tail.
Galanin receptor type 3 (Homo sapiens), sequence (O60755 1-299 limits assumed): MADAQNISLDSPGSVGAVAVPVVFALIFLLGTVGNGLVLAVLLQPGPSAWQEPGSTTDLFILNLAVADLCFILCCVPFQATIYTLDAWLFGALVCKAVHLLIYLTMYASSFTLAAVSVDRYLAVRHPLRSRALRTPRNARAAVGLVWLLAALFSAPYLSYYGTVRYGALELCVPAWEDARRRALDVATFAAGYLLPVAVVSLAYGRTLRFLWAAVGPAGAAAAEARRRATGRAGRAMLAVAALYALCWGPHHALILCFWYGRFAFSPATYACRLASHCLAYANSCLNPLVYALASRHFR
A word on the inhibition: it is the relative decrease from the control value, in per cent. For `CC(CCc1ccccc1)NCC(O)c1cccc([N+](=O)[O-])c1` (configuration not stated), the inhibition was 22.3% (active).

Take `COc1cc(NC(=O)c2cc([N+](=O)[O-])ccc2Br)ccc1NC(=O)c1ccco1`: the inhibition is 27.5% (active).

For the compound `Cn1c(CN2CCOCC2)nc2cc(NC(=O)c3ccc(Cl)cc3)ccc21`, the inhibition was 85.6% (active).

As for `C=CCC1(CC=C)CCCN1C(=O)c1cc(COc2ccc(-n3cncn3)cc2)on1`, the inhibition was 104% (active).

Take `CC(C)[C@@H](C(=O)OCC(=O)c1ccc2c(c1)NC(=O)CO2)N1C(=O)c2ccccc2C1=O`: the inhibition is 8.91%.

As for `CSc1nc(N)c(C#N)c(-c2ccccc2Cl)c1C#N`, the inhibition is 84.8% (active).

As to `NC(=O)c1ccc(NC(=O)COC(=O)C(Cc2ccccc2)NC(=O)c2ccccc2)cc1` (configuration not stated), the inhibition is 22.3% (active).

For `COC(=O)c1cccc([N+](=O)[O-])c1CS(=O)(=O)c1ccc(C)cc1`, the inhibition is 4.93%.

Regarding `Cc1c(C=O)c2ccccc2n1CC(=O)O`, the inhibition is -2.92%.

As for `CCCn1nc(C(=O)NNC(=O)CSCC(=O)Nc2cc(C)on2)c2ccccc2c1=O`, the inhibition is 3.6%.

Take `CC(=O)OC(C)C[N+](C)(C)C` (configuration not stated): the inhibition was 78% (active).

For `CSc1nccc(NC(=O)c2ccc(C(C)(C)C)cc2)n1`, the inhibition was 104% (active).

With `CCOC(=O)c1c(NC(=O)CSc2nccc(=O)[nH]2)sc(C)c1C`, the inhibition was -4.89%.

For the compound `Nc1nonc1-n1nnc(C(=O)N/N=C/c2cc(Br)ccc2O)c1CSC1=NCCS1`, the inhibition was 63.2% (active).

For `COC(=O)c1ccc(/C=N/N2C(C)CCCC2C)cc1` (configuration not stated), the inhibition was 14.9% (active).

On to `COc1ccc(-c2[nH]nc3c2C(c2ccncc2)C(C#N)=C(N)O3)cc1` (configuration not stated), for which the inhibition is 7.93%.

`Cn1nccc1C(=O)NC1CCCc2c1cnn2-c1ccc(F)cc1F` (configuration not stated): the inhibition is 114% (active).

`COc1ccc(N(C(=O)CNC(=O)c2ccco2)C(C(=O)NCC2CCCO2)c2ccccc2)cc1Cl` (configuration not stated): the inhibition is 0.26%.

In the case of `COc1ccc(NS(=O)(=O)c2ccc(NC(=O)c3ccc(N(C)S(C)(=O)=O)cc3)cc2)cc1`, the inhibition was 106% (active).

Turning to `Cn1c(N)c(C(=O)COC(=O)c2cnc(Cl)c(Cl)c2)c(=O)n(C)c1=O`, the inhibition is 15.8% (active).

Turning to `Cc1ccc(F)cc1NC(=O)Cc1nn(C)c(=O)c2ccccc12`, the inhibition is 5.03%.

Take `c1coc(CNc2ncnc3ccccc23)c1`: the inhibition is 28.1% (active).

Consider `O=C(NC(Nc1nc2ccc([N+](=O)[O-])cc2s1)(C(F)(F)F)C(F)(F)F)c1ccccc1`, for which the inhibition is 43% (active).

Consider `O=C(CC(O)(C(F)(F)F)C(F)(F)F)Nc1ccc(Cl)c(Cl)c1`, for which the inhibition was 81.5% (active).

As to `CCc1ccc(-c2nc(SCC(=O)NC3CCCC3)n[nH]2)cc1`, the inhibition was 3.25%.

For `CN(Cc1cccnc1)C(=O)c1cc(COc2ccc3ncccc3c2)on1`, the inhibition is 103% (active).

Consider `Cc1ccc(S(=O)(=O)N2CCN(C(=O)COC(=O)c3c(C)cc(C)cc3C)CC2)c(C)c1`, for which the inhibition was 3.27%.

With `CC(=O)c1c(C)[nH]c(C(=O)COC(=O)c2cccc(S(=O)(=O)N(C)c3ccccc3)c2)c1C`, the inhibition is 82.3% (active).

Consider `CCCCNC(=O)c1ccccc1NC(=O)C1=C(C)OCCS1`, for which the inhibition is 1.8%.

Take `CCN1/C(=C\c2ccc3ccccc3[n+]2CC)Sc2cc(C)ccc21`: the inhibition was 55.5% (active).

As for `Nc1nc(NCC(=O)O)nc(N2CCCCCC2)c1[N+](=O)[O-]`, the inhibition is 8.6%.

Consider `COc1ccc(C2Nc3ccccc3C(=O)N2c2ccc(Cl)cc2)cc1Cn1cc([N+](=O)[O-])cn1` (configuration not stated), for which the inhibition is 36.9% (active).

Turning to `CCCOc1ccc(Cc2c(Cl)nc(SC)nc2NC)cc1`, the inhibition was 94.2% (active).

As for `Nc1ncnc2c1ncn2C1OC(CO)CC1O` (configuration not stated), the inhibition was 49.1% (active).

As to `C#Cc1ccc(NC(=O)C2(C)CCN2C(=O)Cc2ccc(-c3ccccc3)cc2)cc1` (configuration not stated), the inhibition is 90.1% (active).

Regarding `c1ccc(Cc2ccc(OCCn3ccnc3)cc2)cc1`, the inhibition was 35.9% (active).

Consider `Cc1nc2ccccc2cc1OCc1ccc(F)cc1`, for which the inhibition is 83.8% (active).

Take `COc1ccc(-c2csc(-c3cccs3)n2)cc1OC`: the inhibition was -4.97%.

As for `CCOC(=O)c1cc2n(c1C)-c1ccccc1C2=O`, the inhibition is 3.19%.

`CC(C)(CNC(=O)c1ccc(Cl)c(S(=O)(=O)N2CCc3ccccc3C2)c1)N1CCOCC1`: the inhibition was 111% (active).

On to `Cc1c(Cl)cccc1NC(=O)CSc1ccc(-c2cccnc2)nn1`, for which the inhibition is -1.99%.

`C[C@@]12C(=O)N(c3cccc(Br)c3)C(=O)N1[C@H](c1ccc(Cl)cc1)[C@@H]1C(=O)N(C3CCCCC3)C(=O)[C@@H]12`: the inhibition was -8.96%.

Turning to `Cn1cnc([N+](=O)[O-])c1Nc1ccccc1O`, the inhibition was 10.2%.

On to `COc1cc2c(cc1OC)C(c1cccc([N+](=O)[O-])c1)=NCC2`, for which the inhibition is 17.9% (active).

`COc1ccc(CCNc2nc3ccc(C)cc3n3cnnc23)cc1OC`: the inhibition was 12.1%.

In the case of `CSc1nc(N(C)NC(=O)c2cccc(C)c2)c2ccccc2n1`, the inhibition is 6%.

For `COc1ccc(C(=O)COC(=O)COc2ccc(C)c(C)c2)cc1`, the inhibition was -0.4%.

`CCOc1cc(C(=O)N2CCc3cc(OC)c(OC)cc3C2)ccc1OC(F)F`: the inhibition is 6.34%.

In the case of `CC1(C)CC(N2CCN(C(c3ccccc3)c3ccccc3)CC2)=CC(=[N+]2CCCCC2)C1`, the inhibition was 45% (active).

Consider `COCCNC(=O)/C(C#N)=C/c1cccc(OCc2ccccc2)c1`, for which the inhibition is -3.13%.

In the case of `COc1cc(Cl)c(C)cc1NC(=O)[C@@H]1CCCN1C(=O)c1cccs1`, the inhibition was 17.8% (active).

Consider `CCN(CC(=O)NCc1ccc(Cl)cc1)C(=O)CSc1ccccc1`, for which the inhibition is 56.2% (active).

For `CCOc1ccc(Br)cc1CSC(=N)N`, the inhibition was 56.7% (active).

Turning to `O=C(CC1C(=O)NCCN1CC(c1ccccc1)c1ccccc1)NCCc1cn[nH]c1` (configuration not stated), the inhibition was -1.25%.

`O=C(/C=C/c1c(F)cccc1Cl)Nc1nn[nH]n1`: the inhibition is 5.44%.

`COc1cc(C(=O)Nn2c(O)c(C3=c4ccccc4=NC3=O)sc2=S)ccc1O`: the inhibition is 5.9%.

For `CNC(=O)NC(=O)CSc1nnc(-c2ccc(F)cc2)n1CC1CCCO1` (configuration not stated), the inhibition is 22% (active).

Take `COc1ccc(C2CC(=O)Nc3sc(=N)c4c(N)c(C#N)c(N)nc4c32)cc1OC` (configuration not stated): the inhibition was 69.2% (active).

Take `O=C(Nc1ccccc1Cl)/C(Cl)=C(\Cl)S(=O)c1ccccc1` (configuration not stated): the inhibition is 21.5% (active).

In the case of `COc1ccc(OC)c(NC(=O)CSc2nc(N)c(-c3ccccc3)c(=O)[nH]2)c1`, the inhibition is 38% (active).

For `COCCN1Cc2cccc(C(=O)Nc3ccccc3OC)c2C1=O`, the inhibition is 32.4% (active).

Take `CCNC(=S)Nc1ccc(OC(F)(F)F)cc1`: the inhibition is 18.3% (active).

Consider `CCn1c(-c2cc(OC)ccc2OC)csc1=Nc1c(C)n(C)n(-c2ccccc2)c1=O`, for which the inhibition was 2.25%.

Turning to `O=C(Nc1ccc(CSc2ccccc2)cc1)c1ccc(CN2CCOCC2)cc1`, the inhibition was 113% (active).

Regarding `CCOc1ccc(C(C)=O)cc1COC(=O)c1cnc(Cl)c(Cl)c1`, the inhibition is 15.3% (active).

Turning to `OC[C@@H]1CN(Cc2ccc(-c3ccccc3)cc2)C[C@H](n2cnc3c(NC4CCCC4)ncnc32)O1`, the inhibition was 92.5% (active).

As for `CC(=O)N1CCCc2cc(S(=O)(=O)N3CCCC(C(=O)N4CCN(c5cccc(Cl)c5)CC4)C3)ccc21` (configuration not stated), the inhibition is 92.5% (active).
